PubChem BioAssay (EPA / NIEHS)
Results filed as inconclusive are left out. Some structures have more than one record in an assay (separate samples or runs), and their calls can disagree. Activity calls are given as the source filed them. Rule for the calls: active = hit-call score of the fitted dose curve at least 0.9, where 1 is the maximum; inconclusive = response in the unintended direction; inactive = score below 0.9.

Test: ACEA_AR_antagonist_AUC_viability: ACEA Biosciences xCELLigence Real-Time Cell Analysis on Androgen Receptor Antagonism for Viability (AID 2283776);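 note: area under impedance growth curve at 80 h after dosing as viability; hits lower the growth signal relative to DMSO meaning cytotoxicity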
Procedure: ACEA_AR_antagonist is a cell-based, single-readout assay that uses 22Rv1, a human prostate cancer cell line, with measurements taken at 80 hours after chemical dosing in a 384-well plate, although TO5 and TO6 (mc0.srcf) used a 96-well plate. Differences in plate size can be ignored given data normalization.ACEA_AR_80hr is one of two assay component(s) measured or calculated from the […] assay. It is designed to make measurements of real-time cell-growth kinetics, a form of growth reporter, as detected with electrical impedance signals by Real-Time Cell Electrode Sensor (RT-CES) technology.Data from the assay component ACEA_AR_antagonist_AUC_viability was analyzed in the positive analysis fitting direction relative to DMSO as the negative control and baseline of activity. Using a type of growth reporter, loss-of-signal activity can be used to understand changes in the viability. Furthermore, this assay endpoint can be referred to as a secondary readout, because this assay has produced multiple assay endpoints where this one serves a viability function. To generalize the intended target to other relatable targets, this assay endpoint is annotated to the cell cycle intended target family, where the subfamily is cytotoxicity.
The xCELLigence system Multi-E-Plate stations were used to measure the time-dependent response to chemicals. Each compound was tested in an eight-point, 1:4 serial dilution series starting at a maximum final concentration of 100 uM. A maximum starting concentration of 0.5% DMSO was present in the 100 uM chemical samples and was diluted along with the test article dilution series. The screen was performed in biological duplicate using two separate, 96-well, E-Plates 96 for each dilution series (n = 2). Positive controls (MG132 and testosterone) and a negative control (assay media) were tested in quadruplicate on each testing plate. Then, 0.5% and 0.125% DMSO were tested in duplicates in each plate to serve as solvent controls for the 2 highest concentrations of testing compounds: 100 uM and 25 uM. Reference compounds were tested with 8 concentrations with 1:5 serial dilutions. All screening was carried out by ACEA Biosciences, Inc. (San Diego, CA). 22Rv1 cells purchased from ATCC were maintained in media supplemented with 10% fetal bovine serum (FBS). Before screening, 22Rv1 cells were preconditioned in assay medium. Cells were then detached and seeded in E-Plates 96 in assay medium. After overnight monitoring of growth once every hour, compounds were added to […] cells and remained in the medium until the end of the experiment. Cellular responses were then recorded once every 5 min for the first 5 h, and once every hour for an additional 100 h.

**Q.** With O=S(=O)(O)c1ccc(N=Nc2c(O)ccc3ccccc23)cc1 as the molecule, how does the outcome read?
**A.** inactive

**Q.** Which outcome does the source give for CCCCCCCCCCCCCC(=O)OC(C)C here?
**A.** inactive

**Q.** For CC(C)(c1ccccc1)c1ccc(Nc2ccc(C(C)(C)c3ccccc3)cc2)cc1, which AC50 is on record?
**A.** 11.4 µM (active)

**Q.** Which outcome does the source give for C=C1C[C@H]2[C@@H]3C=C(C)C4=CC(=O)CC[C@]4(C)[C@H]3CC[C@]2(C)[C@@]1(OC(C)=O)C(C)=O here?
**A.** inactive

**Q.** With CC(C)c1cc(C(C)C)cc(C(C)C)c1 as the molecule, how does the outcome read?
**A.** inactive

**Q.** With Oc1ccccc1Cc1ccccc1O as the molecule, how does the AC50 read?
**A.** 1.48 µM (active)

**Q.** With CCCCCCOc1ccc(N)cc1 as the molecule, how does the outcome read?
**A.** inactive

**Q.** For CCN1CN(CC)CN(CC)C1, which outcome is on record?
**A.** inactive

**Q.** Which outcome does the source give for C=C[C@@]1(C)CC(=O)[C@]2(O)[C@@]3(C)[C@@H](O)CCC(C)(C)[C@@H]3[C@H](O)[C@H](OC(C)=O)[C@@]2(C)O1 here?
**A.** inactive

**Q.** For CCCCCCCCCC(C)=O, which outcome is on record?
**A.** inactive

**Q.** Which AC50 does the source give for O=C(Nc1ccccc1)c1cc(Cl)ccc1O here?
**A.** 16.6 µM (active)

**Q.** With CN(C)c1ccc2nc3ccc(=[N+](C)C)cc-3sc2c1 as the molecule, how does the AC50 read?
**A.** 9.9 µM (active)

**Q.** Which outcome does the source give for CCCCOCCOC(=O)COc1ccc(Cl)cc1Cl here?
**A.** inactive

**Q.** For CCCCNS(=O)(=O)c1ccccc1, which outcome is on record?
**A.** inactive

**Q.** Which outcome does the source give for CCCCCCCO here?
**A.** inactive

**Q.** Which outcome does the source give for CC1=NN(c2ccc(S(=O)(=O)O)cc2)C(=O)C1N=Nc1ccccc1 (stereo not given) here?
**A.** inactive

**Q.** With O=C(O)CC(C(=O)O)S(=O)(=O)O (stereo not given) as the molecule, how does the outcome read?
**A.** inactive

**Q.** Which outcome does the source give for O=C(O)c1cc(O)c2ccccc2c1O here?
**A.** inactive

**Q.** Which outcome does the source give for CC(C)(C)C1CCC(=O)CC1 here?
**A.** inactive

**Q.** With CCCCC/C=C\C/C=C\CCCCCCCC(=O)O as the molecule, how does the outcome read?
**A.** inactive

**Q.** For O=C(OCCc1ccccc1)c1ccccc1, which outcome is on record?
**A.** inactive

**Q.** Which results are given for CC(C)(C)NC(=O)[C@H]1CC[C@H]2[C@@H]3CC[C@H]4NC(=O)C=C[C@]4(C)[C@H]3CC[C@]12C?
**A.** AC50: 50 µM (active); outcome: inactive

**Q.** For N#Cc1ccc(C2CCCc3cncn32)cc1 (stereo not given), which outcome is on record?
**A.** inactive

**Q.** With CCCCCCOC(=O)CCCCC(=O)OCCCCCC as the molecule, how does the outcome read?
**A.** inactive

**Q.** For C[Si](C)(C)N[Si](C)(C)C, which outcome is on record?
**A.** inactive

**Q.** For CCOC(=O)C1=NOC(c2ccccc2)(c2ccccc2)C1, which outcome is on record?
**A.** inactive

**Q.** For COc1ccc(-c2coc3cc(O)cc(O)c3c2=O)cc1, which AC50 is on record?
**A.** 0.86 µM (active)

**Q.** With CCCCCCCOC(=O)c1ccc(O)cc1 as the molecule, how does the outcome read?
**A.** inactive

**Q.** Which outcome does the source give for CCOC(=O)c1ccccc1C here?
**A.** inactive

**Q.** For NC(=O)Nc1ccccc1, which outcome is on record?
**A.** inactive

**Q.** For C1CNCCN1, which outcome is on record?
**A.** inactive

**Q.** For CCCC(CC)c1ccccc1 (stereo not given), which outcome is on record?
**A.** inactive

**Q.** Which outcome does the source give for CO[Si](C)(C)OC here?
**A.** inactive

**Q.** For CCCCCCCCCCCCc1ccc(O)cc1, which AC50 is on record?
**A.** 16.6 µM (active)

**Q.** With O=C(O)c1ccc2c(c1)C(=O)OC2=O as the molecule, how does the outcome read?
**A.** inactive

**Q.** Which outcome does the source give for CCc1cccc(C)c1N here?
**A.** inactive

**Q.** Which outcome does the source give for COC(=O)c1ccccc1C here?
**A.** inactive

**Q.** Which outcome does the source give for CCC1COC(=O)O1 (stereo not given) here?
**A.** inactive

**Q.** Which outcome does the source give for CCc1occc(=O)c1O here?
**A.** inactive
